# Source: ChEMBL document CHEMBL3988442, “University of Dundee, Small-Polar-MMV Screening Library” (2021)
# The whole screen tested about 48,000 compounds, of which about 13,000 (27%) showed an effect of 50% or more. The list shows a part of the results.
# System: Wolbachia pipientis
# Experiment: Anti-Wolbachia Cell-Based Screen
# Format: functional
# Design: scale not given: in the data most compounds retested in dose-response had high values
# Settings: 5 µM
row,Compound,Percent Effect
1,Cc1cc(CN2CCCC2c2noc(C(C)C)n2)on1 (centres undefined),98.26%
2,O=C(c1cccn1Cc1cccs1)N1CCN2CCCCC2C1 (centres undefined),106.1%
3,Cc1cc2cc(C(=O)N3C[C@H](O)[C@]4(CCCO4)C3)ccc2o1,113.6%
4,Cc1noc(C)c1CNc1cc(N2CCCC2CO)ncn1 (centres undefined),-3.514%
5,CNC(=O)c1ccc(NC(=O)NC(C)CCc2cccn2C)c(C)c1 (centres undefined),7.929%
6,CCCS(=O)(=O)N1CCC2(CC1)CN(C(=O)N(C)C)c1ccccc12,-3.576%
7,COCCNC(=O)c1nc2c(s1)CCCN2Cc1ccccc1,6.623%
8,Clc1ccccc1-c1nc(CNC2CCc3ncnn3C2)co1 (centres undefined),83.87%
9,CC(C)NC(=O)c1cc(Br)cc(S(=O)(=O)N2CCOCC2)c1F,-9.649%
10,O=C(O)C(F)(F)F.O=C(O)C(F)(F)F.O=C(O)C(F)(F)F.c1cncc(OCc2n[nH]c3c2CN(Cc2cccs2)C3)c1,-32.3%
11,O=C(C1CCC1)N1CCC(C(=O)N2CCC(c3ccc(F)cc3)C2)CC1 (centres undefined),15.47%
12,CCc1c(C(=O)N2CCN(c3ncccn3)CC2)cnn1C(C)(C)C,6.599%
13,Cc1cn2nc(N3CCCC3Cn3nc(C)cc3C)sc2n1 (centres undefined),8.981%
14,Cn1cnn(CC(=O)NCc2ccccc2F)c1=O,-8.996%
15,Cc1ccc(C)c(-c2[nH]c3ccccc3c2C(=O)O)c1,107.7%
16,CCc1cnc2c(c1Nc1ccncc1)c(=O)n(C)c(=O)n2C,1.173%
17,COc1ccnc(N2CCN(C(=O)Cc3ccc(C#N)cc3)CC2)n1,1.226%
18,Cn1cnc(S(=O)(=O)NCCN2CCCCCC2=O)c1Cl,-2.808%
19,CN(CCCc1cnn(C)c1)C(=O)C1CCOC1 (centres undefined),-24.42%
20,CC[C@@H](CO)Nc1cc(-c2cn[nH]c2)ncn1,98.52%
21,c1ccc2oc(CCCN3CCOC(Cn4cncn4)C3)nc2c1 (centres undefined),115.2%
22,Cn1cccc1C(=O)N1CCC2(CC1)CC(N1CCOCC1)C2.O=C(O)C(F)(F)F,103.3%
23,COCCc1noc(CN2CCCCC2Cn2cccn2)n1 (centres undefined),100.4%
24,CC1CN(C)c2ccccc2CN1C(=O)c1cnsn1 (centres undefined),-24.53%
25,CCOC1COC2(CCN(Cc3cccnc3OC)CC2)C1.O=C(O)C(F)(F)F.O=C(O)C(F)(F)F (centres undefined),97.13%

row,Compound,Percent Effect
1,COCCn1ccc2cc(NC(=O)N(C)C(C)CSC)ccc21 (centres undefined),13.09%
2,CC[C@@H](c1ccccc1)n1c(CCN)n[nH]c1=O,91.36%
3,Cn1c(-c2ccccc2Cl)nc2cc(C(=O)NCC3(CO)CC3)cnc21,10.87%
4,COc1ccccc1C(=O)NC(CC(=O)O)c1cccs1 (centres undefined),13.12%
5,COc1cccc(CNC(=O)c2cccnc2SC(C)C)c1,92.51%
6,CC(c1ccccn1)N(C)Cc1ccc(-n2cncn2)cc1 (centres undefined),115.2%
7,Cn1cnnc1CNC(=O)CCCOc1ccccc1Cl,2.629%
8,CN1CCCn2c(nc(CNC(=O)c3ccsc3)cc2=O)C1.O=C(O)C(F)(F)F,-36.6%
9,CN(C1CCN(c2ccccn2)CC1)S(=O)(=O)c1cccc(F)c1,13.53%
10,CN(C)c1nc(N2CCCC2)nc2c1CCN(C(=O)c1ccco1)CC2.O=C(O)C(F)(F)F.O=C(O)C(F)(F)F,15.95%
11,CCCN1CCN(C(=O)c2ccc3ccccc3n2)[C@H]2CS(=O)(=O)C[C@H]21,2.901%
12,O=C1CCCN1CCc1noc(-c2ccc(Cl)cc2)n1,5.135%
13,Cc1cc(C(=O)N[C@H]2CN(CCO)C[C@@H]2C2CC2)sc1C,-4.663%
14,CC(C)N(Cc1nccn1C)C(=O)c1cnc(O)cn1,-3.4%
15,CCc1ccc(S(=O)(=O)N2CCC3(CC(C(=O)NC)=NO3)C2)cc1 (centres undefined),16.22%
16,O=C(O)C(F)(F)F.O=C(O)C(F)(F)F.c1cncc(COCc2nnc3n2CCN(Cc2cccs2)C3)c1,-10.65%
17,COCCN1Cc2ccccc2C2(CCN(S(C)(=O)=O)CC2)C1,109.9%
18,CCOCCOC(C)C(=O)Nc1nccn1Cc1ccccc1 (centres undefined),-11.15%
19,Cc1nc(C)c(C)c(N(C)CCCc2nccn2C)n1,1.22%
20,COc1ccccc1C(C)CNC(=O)c1c(C)nn(C)c1OC (centres undefined),-4.025%
21,c1ccc(Cc2noc(-c3ccc(NCC4COCCO4)nc3)n2)cc1 (centres undefined),114.1%
22,CSCc1ccc(N(C)CC2CCCN(C(C)C)C2)nc1 (centres undefined),-13.33%
23,CSCCC(O)C(=O)N(C)Cc1cnn(-c2ccc(F)cc2)c1 (centres undefined),17.62%
24,CC(NC1(CNC(=O)CC(C)(C)C)CCOCC1)c1ccccc1 (centres undefined),7.994%
25,COCCN1CCC2(COCc3c(C)nc(N4CCOCC4)nc32)C1.O=C(O)C(F)(F)F (centres undefined),8.185%

row,Compound,Percent Effect
1,Cn1cc(NC(=O)N2CCC(CN3CCCC3)CC2)ccc1=O,-5.518%
2,Cn1cnc2c1C(COCC1CCOCC1)CN(c1ncccn1)C2.O=C(O)C(F)(F)F.O=C(O)C(F)(F)F (centres undefined),-12.76%
3,Cl.NC(=O)C1CN(c2ccc(F)cc2)CCN1 (centres undefined),113.5%
4,CC(C)CN(Cc1ccc(O)c(C(=O)O)c1)Cc1ccccn1,-5.995%
5,COc1ccc(CCC2CCCCN2)cc1.Cl (centres undefined),100.4%
6,O=C(c1cccnc1N1CCOCC1)N1CCCC1Cn1cccn1 (centres undefined),1.919%
7,O=C(c1ccc[nH]1)N1CCc2nnc(Cn3cccc3)n2CC1,104.6%
8,CCn1c(C2CCCN(Cc3cc(C)cc(C)c3)C2)nn(C)c1=O (centres undefined),14.99%
9,COc1ccc(F)cc1C(=O)N1CC(c2ccncc2)C1,9.533%
10,CCc1nc(CN2CCCN(c3ncnc4ccsc34)CC2)no1,-84.77%
11,CC(C1CC1)N(C)Cc1nnc(-c2ccco2)o1 (centres undefined),-0.554%
12,CCc1oc(C(=O)N(C)Cc2nonc2C)cc1CN(CC)CC,117.2%
13,CCn1c(SC)nnc1C1CCN(C(=O)N2CCCC2)CC1,139.7%
14,CCCNC(=O)COc1cccc(-c2nc(C(C)C)no2)c1,120.4%
15,CC(Nc1cccc(CN2CCOC2=O)c1)C(=O)NC(N)=O (centres undefined),6.904%
16,Cc1ccc(CNC(=O)NC(C)CCS(C)(=O)=O)cc1F (centres undefined),-1.224%
17,CSC(CNS(N)(=O)=O)c1cccc(Cl)c1 (centres undefined),-15.56%
18,Cn1cc(C(=O)N2CCCCC2CCc2ccccc2)cn1 (centres undefined),-0.576%
19,CCn1nc(CC(C)C)cc1C(=O)N1CCC2(CC1)[C@H](O)C[C@@H]2O,-14.19%
20,CC(C)Oc1cccc(CN2CCC(c3n[nH]c4ncccc34)CC2)c1,89.98%
21,Cc1nn(C)c2nc(-c3ccccn3)nc(NC[C@@H]3CCCO3)c12,-8.15%
22,CCOc1ccnc(N2CCN(C(=O)CCc3cnn(C)c3)CC2)n1,-13.21%
23,Cc1cnn(CC2CCCN2C(=O)Cc2c(C)noc2C)c1 (centres undefined),123.7%
24,CN(C)Cc1n[nH]c2c1CCN(Cc1cccs1)C2.O=C(O)C(F)(F)F.O=C(O)C(F)(F)F,-7.744%
25,O=S(=O)(c1cccc(F)c1)N1CCCCC1c1ccn[nH]1 (centres undefined),127.9%

row,Compound,Percent Effect
1,COCCN(CC(F)F)c1cc(COC)nc2ncnn12,3.034%
2,O=C(NC[C@H]1OC[C@@H](NC2CCC2)[C@@H]1O)c1cccs1,2.166%
3,CC(NCCN1CCN(C(=O)C2CCCC2)CC1)c1cnn(C)c1 (centres undefined),3.842%
4,Cc1noc(-c2cccnc2N(C)Cc2cscn2)n1,-2.045%
5,Fc1ccc2[nH]c(C3CCCN3CCCn3cccn3)nc2c1 (centres undefined),-31.47%
6,CC(C)(C)CC(=O)N1CC[C@@H]2[C@H](CC1)N(S(C)(=O)=O)CCS2(=O)=O,-4.617%
7,Cc1ncc2c(n1)CN(CC(=O)Nc1cccnc1)CC2,115.5%
8,Cc1ccccc1N1CCN(C(=O)c2cnn(C(C)C)c2)C(C)C1 (centres undefined),2.986%
9,O=C(C1CC1)N1C[C@@H](F)[C@@H](OCc2nc3ccccc3[nH]2)C1,-5.445%
10,Cc1nn(C)cc1-c1nn2c(C(F)(F)F)nnc2s1,115.5%
11,CN(C)C(CNCc1nc(-c2ccsc2)no1)c1ccco1 (centres undefined),15.02%
12,Cc1nn(C)c(C)c1CC(=O)N1CCC(Nc2cccnn2)CC1,-9.502%
13,Cn1cc(CNC2CCS(=O)(=O)C2)c(-c2cc3ccccc3o2)n1 (centres undefined),-8.31%
14,CCc1nc2n(n1)CC(NCc1cnn(Cc3ccccc3)c1)CC2 (centres undefined),87.86%
15,CCNC(=O)N1C[C@@H]2OCC(=O)N(CC3CC3)[C@@H]2C1,-6.422%
16,CCCn1nc2c(cc1=O)CN(Cc1ccccn1)CC2,-24.61%
17,Cc1ccoc1C(=O)N1CCCC2(CCCN2S(C)(=O)=O)C1 (centres undefined),-9.811%
18,CCCN(CC)C(=O)c1nc2c(n1C)CCN(Cc1ccccc1)C2,-8.908%
19,COc1cc(N(C)Cc2cccc(-n3cccn3)c2)nc(N)n1,-41.52%
20,Cc1cc(N2CCC(NC(=O)CCC3CCCO3)CC2)nc(C)n1 (centres undefined),7.946%
21,CCN(C)S(=O)(=O)N(CC)Cc1ccc2c(c1)OCO2,0.6799%
22,Cn1nc(C(=O)N(CC(F)(F)F)c2cccc(Cl)c2)ccc1=O,-17.45%
23,Cc1noc(C)c1NC(=O)NC1CCN(C(=O)OC(C)(C)C)CC1,-1.211%
24,COc1ccc(C(=O)n2nc(C)c(C)c2C)cc1,10.75%
